HT1080-NT tox: kills 2HG-producing HT-1080-NT fibrosarcoma cells; HT-1080-NT fibrosarcoma viability, CellTiter-Glo ATP luminescence, 48 h; AID 686970; 1.6% of 360,000 active; Potency, µM (titrated, usually from 46.1 µM), inactives show top-dose activity, negative = less viability, actives largely listed as cytotoxic;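 further: NT is the 2HG producing partner of a matched IDH1 knockdown line; 0% = DMSO-treated cells and -100% = media-only wells without cells; nearly all actives have a fitted effect of over 55% in size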
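HT-1080-NT; 750 cells/well; 5% FBS RPMI; 48 h compound, 37 degrees C; CellTiter-Glo luminescence; curve fitting and curve-class assignment.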
KB-3-1 tox: kills parental KB-3-1 adenocarcinoma cells. KB-3-1 viability, CellTiter-Glo ATP luminescence, 72 h. Potency, µM (titrated, usually from 46.1 µM), most hits filed as cytotoxic. 1.4% of 400,000 active. AID 1347075; further: nearly all actives have a fitted effect of over 60% in size
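Using CellTiter-Glo luminescence, growth of non-resistant KB-3-1 adenocarcinoma cells is assessed 72 h after pin-tool compound addition at 37 °C. Normalized responses across the concentration series yield fitted curves.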
KB-V1 MDR tox: kills drug-selected multidrug resistant KB-V1 cells. Potency, µM (highest dose often 46.1 µM), hits mostly cytotoxic. 3.4% of 400,000 active. KB-V1 MDR cells viability, CellTiter-Glo, 72 h; further: nearly all actives have a fitted effect of over 60% in size
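In this primary screen, KB-V1 cells overexpressing P-gp are incubated with library compounds (lowest to highest concentration) for 72 h at 37 degrees C before a luminescent ATP viability read.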
HT1080 IDH1KD tx: kills HT-1080 cells with IDH1 knockdown; HT-1080 IDH1 knockdown viability, ATP luminescence, 48 h; Potency, µM (series often up to 46.1 µM), for inactives: at the highest dose activity, negative = toxicity, usual class: cytotoxic; 2% of 360,000 active; AID 686971;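 further: 0% = DMSO wells and -100% = cell-free medium wells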
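CellTiter-Glo luminescence after 48 h compound exposure at 37 degrees C of IDH1-knockdown HT-1080 cells in 5% FBS RPMI. %Activity scaled between DMSO wells and cell-free media wells, with curves fitted and assigned curve classes.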
DT40 TDP1 no CPT: qHTS for Inhibitors of human tyrosyl-DNA phosphodiesterase 1 (TDP1): qHTS in cells in absence of CPT. Potency, µM (titrated, usually from 46.2 µM), without a hit: at the highest dose activity change, negative = growth inhibition, actives largely listed as inhibitors. 15% of 420,000 active. DT40 Tdp1-/- hTDP1 cells, no CPT, ATP luminescence, 48 h. AID 686978, 2013; further: nearly all actives have a fitted effect of over 55% in size
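Growth of hTDP1-complemented DT40 Tdp1-knockout cells is measured by ATP luminescence after at least 48 hr compound exposure at 37 °C, with DMSO substituting for the 20 nM CPT used in the parallel screen.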
DT40 TDP1 CPT: growth inhibition of DT40 Tdp1-/-;hTDP1 cells with camptothecin (screen for TDP1 inhibitors); 12% of 420,000 active; chicken DT40 Tdp1-/-;hTDP1 cells + 20 nM CPT, ATP luminescence, 48 h; Potency, µM (titrated, usually from 46.2 µM), without a hit: at the highest dose activity change, negative = growth inhibition, most hits filed as inhibitors; AID 686979; further: nearly all actives have a fitted effect of over 55% in size
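Chicken DT40 Tdp1-/- cells stably complemented with human TDP1 were seeded at 400 cells/well in medium containing 20 nM camptothecin, exposed to pin-transferred compounds, and grown at 37 °C for at least 48 hr. Viability was read as ATP luminescence.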
The depositor's hits bear a star; i = inactive; u = inconclusive; x = not tested or not shown; [ ] = remark or other dose. In the library only some 19% were active in any assay of this set; here they are far more common. The call rests on the fitted dose curve; in most records, active means well fitted curve in the direction sought with a large enough effect; inconclusive means small, poorly fitted or top-dose-only effect, or another doubt; inactive means no such curve, though single readings can be large; an effect the other way counts as inactive or inconclusive. Unless noted, on the % scale 0 is the no-effect control and ±100 the full control effect; potency means the concentration at half of the fitted maximal effect.

SMILES	HT1080-NT tox	KB-3-1 tox	KB-V1 MDR tox	HT1080 IDH1KD tx	DT40 TDP1 no CPT	DT40 TDP1 CPT
CCCS(=O)(=O)c1ncc(Cl)c(C(=O)Nc2sc3c(c2C(=O)NCC)CCCC3)n1	x	u	i	x	0.794µM*	1µM*
O=C(NC1CC(=O)N(c2cccc(F)c2)C1)N1CCN(C(=O)c2ccco2)CC1 (stereo unspecified)	4.1%	i	i	5.2%	-0.8%	2.8%
O=C(CNC(=O)c1ccc2c(c1)OCCO2)N/N=C/c1ccc(O)cc1O	-19.5%	i	i	u	18.4µM*	u
Cc1cc(C)nc(N2C(=O)CC(C(C)c3ccccc3)C2=O)n1 (stereo unspecified)	8.5%	i	i	7.4%	-16.6%	4.9%
COc1cc(/C=N/NC(=O)c2ccc3c(c2)OCCO3)c(Br)c(Br)c1O	1.8%	i	i	-0.8%	u	-12.1%
O=C(COc1cccc2ccccc12)N1c2ccccc2CCc2ccccc21	-25.5%	u	16.4µM*	u	18.4µM*	u
CC(=O)c1ccc(N2CCN(C(=O)C3CCCN(S(=O)(=O)c4c(C)[nH]c(=O)[nH]c4=O)C3)CC2)cc1 (stereo unspecified)	7.1%	i	i	-1.0%	u	u
Cc1cc(OCC(=O)N2CCc3ccccc3C2)c2c(-c3ccccc3)cc(=O)oc2c1	u	u	i	u	u	23.1µM*
O=c1cc(/C=C/c2cccs2)[nH]c2ccccc12	-23.5%[9.24 µM]	u	u	7.08µM*	2.06µM*	2.59µM*
CC(=O)NCCNc1nc2cc(-c3ccccc3CO)sc2c(=O)n1C	13.0%	i	i	2.9%	-14.6%	2.3%
COc1ccc(-n2nnnc2C(c2cccc3ccccc23)N2CCN(C/C=C/c3ccccc3)CC2)cc1 (stereo unspecified)	-27.5%	i	i	-23.9%	8.2µM*	7.31µM*
COCCNc1nc2c(c(=O)n(Cc3cccc(Br)c3)c(=O)n2C)n1C	-1.0%	i	i	2.8%	23.1µM*	u
CCOc1cccc(CNCCCSc2ncccn2)c1	1.3%	i	i	4.1%	14.6µM*	4.61µM*
COc1ccc(CN2CCNC(=O)C2CC(=O)NCC(C)(C)N2CCOCC2)cc1C (stereo unspecified)	8.1%	i	i	21.0%	2.2%	4.8%
CCOC(=O)/C(C#N)=C/c1c[nH]c2ccccc12	-16.0%	i	i	-28.7%	-13.3%	-27.0%
Cc1ccc(OCc2ccc([N+](=O)[O-])cc2)c([N+](=O)[O-])n1	16.0%	i	i	4.7%	-2.2%	4.1%
O=C1ON=C(c2ccccc2)/C1=C/c1ccco1	-0.1%	u	i	0.3%	u	u
CCc1nnc(NC(=O)CSc2nc(-c3ccccc3)cc(-c3ccc(OC)cc3)c2C#N)s1	16.9%	i	i	18.0%	20.6µM*	23.1µM*
O=C1CN(C(=O)c2c(F)cccc2Cl)C(c2ccc(F)cc2)c2cc(Br)ccc2N1 (stereo unspecified)	x	i	i	x	u	u
CCc1ccc(CNC(=O)c2ccc(-n3c(C)cc4c3CCC(C)C4)cc2)cc1 (stereo unspecified)	x	i	i	x	20.6µM*	16.4µM*
CCN1CCCC1CNC(=O)Cn1cc(C)c(=O)[nH]c1=O (stereo unspecified)	-2.2%	i	i	1.5%	-1.2%	-0.9%
CC(C)N(c1ccccc1)c1ccc(NC(=O)CCl)cc1	u	i	u	u	2.59µM*	16.4µM*
Cc1ccc(CSCC(=O)N2CCOCC2)cc1	16.2%	i	i	13.8%	10.3µM*	6.51µM*
COc1ccc(C(C(=O)NC(C)(C)C)N(C(=O)CCC(=O)Nc2cc(C)on2)c2cc(C)cc(C)c2)cc1 (stereo unspecified)	-19.1%	i	14.6µM*	-6.0%	20.6µM*	u
CCOC(=O)C1(CCOC)CCCCC1=O (stereo unspecified)	4.1%	i	i	5.1%	5.6%	4.9%
SMILES	HT1080-NT tox	KB-3-1 tox	KB-V1 MDR tox	HT1080 IDH1KD tx	DT40 TDP1 no CPT	DT40 TDP1 CPT
COCc1nnc(NC(=O)c2ccc(S(=O)(=O)N(C)Cc3ccccc3)cc2)o1	u	u	i	-18.1%	u	u
CS(=O)c1ccccc1-c1nc(-c2ccc([N+](=O)[O-])cc2)no1 (stereo unspecified)	17.2%	u	8.2µM*	13.2%	-1.9%	8.2%
O=C(Nc1ccccc1)N1CC2(CCN(C(=O)c3cccc(F)c3)CC2)C1	x	x	x	x	3.8%	11.0%
CCOc1ccc(-n2c(C)cc(/C=N/Nc3nc(C)cc(=O)[nH]3)c2C)cc1	0.5%	i	i	6.4%	11.6µM*	16.4µM*
c1ccc(Nc2nc(N3CCCC3)nc(N3CCOCC3)n2)cc1	x	i	i	x	x	x
COc1ncnc2c1NC1=C(S2)C(=NCCC(=O)O)CC(C)(C)C1	16.5%	i	i	4.1%	-23.6%	-4.5%
COc1ccc(/C=N/NC(=O)C(Cc2c[nH]c3ccccc23)NC(=O)OCC(C)C)cc1[N+](=O)[O-] (stereo unspecified)	-2.2%	i	i	-1.1%	-23.9%	-7.6%
CC(=O)c1ccc(-c2cnc3c(NC=O)cc(-c4cnn(C)c4)cn23)cc1	u	u	u	u	23.1µM*	18.4µM*
C[C@H](CO)N1C[C@H](C)[C@@H](CN(C)Cc2ccc(C(=O)O)cc2)Oc2c(NS(=O)(=O)c3ccc(F)cc3)cccc2C1=O	11.3%	i	i	9.5%	-6.8%	10.0%
O=c1cc(CN2CCN(c3ccc(F)cc3)CC2)c2cc3c(cc2o1)CCCC3	-2.3%[9.24 µM]	u	u	1.2%	u	18.4µM*
CCCCNC(=O)C1c2ccccc2OCC(=O)N1C1CC1 (stereo unspecified)	22.3%	i	u	11.9%	-8.7%	-6.6%
